The whole screen tested about 1,800 compounds, of which about 710 (39%) were called active. Inconclusive results (about 28%) are left out.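 The calls were made as follows: active = luciferase signal rise whose fitted curve crosses a set activity limit at or below the top valid tested dose; inconclusive = flat fit with 30 to 70% rise, or poor fit; inactive = signal falling, flat within 30%, or crossing above top dose.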 Only a sample is shown. Entries with a potency or affinity are not part of this list.

This assay is described as follows: reporter signal increase, D54 LucT cells – cell-based, luminescence, cherry pick, counter-screen for N-linked glycosylation inhibitor project, dose response (AID 624404). The conditions noted are these: D54 LucT luciferase reporter counterscreen, 24 h; series mostly up to 19.5 µM. (The purpose of a counterscreen is to sort out artefacts and off-target activity.)
On to `COc1ccc(CN(C(=O)c2ccc(CN3CCOCC3)o2)C(C(=O)NCC2CCCO2)c2ccc(F)cc2)cc1` (stereo not drawn), for which the call was inactive.

`COC(=O)COc1cccc2c(=O)n(CC(=O)NCc3ccccc3)ccc12`: the call was inactive.

With `COc1ccc(CC(=O)N/N=C/c2c(C)n(C)c3ccccc23)cc1OC`, the molecule was classed as inactive.

Take `C[C@@H]1[C@@H](Sc2ccccc2)CC(=O)O[C@@H]1c1ccc(-c2ccccc2)cc1`: the call was inactive.

On to `COc1ccc(-c2nc(C(N)=O)c3[nH]c(=O)n(-c4cccc(Cl)c4)c3n2)cc1OC`, for which the call was inactive.

Turning to `COc1ccc(OC)c(S(=O)(=O)Nc2ccc(-c3ccc4nnc(C)n4n3)cc2)c1`, the molecule was called inactive.

As for `COc1ccc(NC(=O)c2oc3ccccc3c2NC(=O)c2ccco2)cc1`, the molecule was called inactive.

With `COc1cc(OC)cc(C(=O)c2c(C)c(C#N)c3ccccn23)c1`, the molecule was classed as inactive.

On to `Cn1c(SCC(=O)Nc2cccc(F)c2)nc2c([nH]c3ccccc32)c1=O`, for which the result was inactive.

On to `CCc1nc(SCC(=O)c2ccc3c(c2)OCCO3)c2ccccc2n1`, for which the call was inactive.

For `CC(=O)N1N=C(c2ccccc2)OC1c1ccc([N+](=O)[O-])s1` (stereo not drawn), the outcome was inactive.

In the case of `CCOc1cc(CNc2ccc3cn[nH]c3c2)ccc1OC`, the result was inactive.

On to `COC(=O)c1cccc(Nc2c3c(nc4ccccc24)CCC3)c1`, for which the molecule was classed as inactive.

`CC(=O)c1cccc(Nc2cc(C)nc3c(C)cccc23)c1`: the result was inactive.

As for `Cc1ccc(OCCNC(=O)c2cccc(S(=O)(=O)NCc3ccccc3)c2)cc1`, the molecule was classed as inactive.

In the case of `CCN(CC)CCCNc1nc2cc(OC)c(OC)cc2c2nc(-c3ccccc3)nn12`, the outcome was inactive.

Consider `Cc1cc(NC(=O)/C=C/C(=O)N(CC(=O)NC2CCCC2)c2ccc(F)cc2)no1`, for which the molecule was called inactive.

For `Cc1cc(Br)ccc1NC(=O)CCCOc1cc(=O)n(C)c2ccccc12`, the call was inactive.

For the molecule `CC(C)CCNC(=O)Cn1c(=O)oc2cc(S(=O)(=O)N3CC(C)CC(C)C3)ccc21` (stereo not drawn), the call was inactive.

As for `O=C(/C=C/Sc1ccccc1)c1ccccc1`, the outcome was inactive.

For `O=C(/C=C/Sc1ccc(C(F)(F)F)cn1)c1ccccc1`, the molecule was called inactive.

As to `O=C(CSc1c2c(nc3ccc(Cl)cc13)CCCC2)N1CCN(C(=O)c2ccco2)CC1`, the molecule was classed as inactive.

Regarding `COc1ccccc1N1CCN(S(=O)(=O)CCNC(=O)c2cc(OC)c(OC)c(OC)c2)CC1`, the call was inactive.

As to `CCn1c2ccccc2c2cc(NC(=O)c3cc(OC)c(OC)c(OC)c3)ccc21`, the call was inactive.

For `Cc1cc(N2CCCCC2)nc(NCc2ccccc2)n1`, the molecule was classed as inactive.

With `COCCNc1nc(NCc2ccccc2)nc2ccsc12`, the outcome was inactive.

As for `Cc1cccc2c1NC(=O)/C2=C\C(=O)c1cccs1`, the molecule was called inactive.

On to `O=C(NCCC1=CCCCC1)C1CCC(CNc2nc(=S)[nH]c3ccccc23)CC1` (stereo not drawn), for which the molecule was classed as inactive.

For the molecule `COc1cc(NC(=O)c2ccccc2F)ccc1NC(=O)c1cc2ccccc2o1`, the result was inactive.

As for `COC(=O)c1ccccc1-c1ccc(C(c2c(C)[nH][nH]c2=O)c2c(C)[nH][nH]c2=O)o1`, the result was inactive.

With `COc1cc(C2Sc3ccccc3NC3=C2C(=O)OC3)cc(OC)c1OC` (stereo not drawn), the call was inactive.

As to `CCc1cccc(NC(=O)c2cc(S(=O)(=O)N(C)C)ccc2N2CCCC2)c1`, the outcome was inactive.

As for `CCOc1ccc(OCC)c(NC(=O)c2nnn(CC(=O)Nc3cc(C)cc(C)c3)c2N)c1`, the outcome was inactive.

In the case of `Cc1cnc(NC(=O)c2cc(S(=O)(=O)N(C)C)ccc2N2CCCC2)s1`, the outcome was inactive.

For the molecule `CCOc1cc(NC(=O)CCl)c(OCC)cc1NC(=O)CCl`, the molecule was called inactive.

For `CN(C)/N=C/c1ccc(Sc2ccc([N+](=O)[O-])cc2[N+](=O)[O-])o1`, the call was inactive.

Consider `COc1cc2c(cc1OC)C(C)N(C(=O)Nc1ccccc1)CC2` (stereo not drawn), for which the result was inactive.

With `COc1ccc(C(=O)/C=C/Sc2nc3ccccc3o2)cc1`, the outcome was inactive.

With `COc1cc(/C=N/Nc2nc3c(c(=O)n(C)c(=O)n3C)n2Cc2ccccc2)ccc1OC(=O)c1ccco1`, the molecule was classed as inactive.

`COc1ccc(CCn2c(Br)nc3c2c(=O)[nH]c(=O)n3C)cc1`: the result was inactive.

Take `COc1cc(C2CC(=O)N(c3ccc(C)cc3)C(=O)C2)cc(OC)c1OC`: the result was inactive.

For `CCN(CC)S(=O)(=O)c1cccc(NC(=O)CN2C(=O)NC3(CCC(C)CC3)C2=O)c1` (stereo not drawn), the molecule was classed as inactive.

As for `CC(C)c1ccc(NC(=O)CN2C(=O)NC3(CCCCCCC3)C2=O)cc1`, the call was inactive.

In the case of `NC(=O)c1ccc2c(=O)n3c(-c4cc(Cl)c(N)c(Cl)c4)csc3nc2c1`, the call was inactive.

For the molecule `OCC1OC(n2cnc3c(=S)nc[nH]c32)CC1O` (stereo not drawn), the result was inactive.

In the case of `Cc1cccn2c(=O)c3cc(C(=O)N4CCCCC4)sc3nc12`, the molecule was called inactive.

On to `Cc1cccn2c(=O)c3cc(C(=O)NC4CCCC4)c(=N)n(CCc4ccccc4)c3nc12`, for which the outcome was inactive.

With `Cc1cccn2c(=O)c3cc(C(=O)NC4CCCC4)c(=N)n(CC4CCCO4)c3nc12` (stereo not drawn), the call was inactive.

As to `Cc1cccn2c(=O)c3cc(C(=O)NC4CCCC4)n(C)c3nc12`, the outcome was inactive.

In the case of `CCN(CC)CCOc1ccc2c(c1)C(=NNC(=O)c1ccccn1)c1cc(OCCN(CC)CC)ccc1-2`, the call was inactive.

For `O=C(CCl)Nc1ccc(Sc2ccc(NC(=O)CCl)cc2)cc1`, the result was inactive.

As to `CCc1ccc(NC(=O)Cn2c(=O)n(CCC(=O)NC3CCN(Cc4ccccc4)CC3)c(=O)c3ccccc32)cc1`, the outcome was inactive.

For `CC(C)Oc1ccc(C(=O)/C=C2/C(=O)Nc3ccccc32)cc1`, the outcome was inactive.

With `Cc1[nH][nH]c(=O)c1C(c1ccc(-c2cccc(Cl)c2)o1)c1c(C)[nH][nH]c1=O`, the call was inactive.

In the case of `Cc1[nH][nH]c(=O)c1C(c1ccc(-c2ccc(F)cc2)o1)c1c(C)[nH][nH]c1=O`, the molecule was classed as inactive.

As to `CC1(C(=O)Nc2ccc(Cl)cc2)Cc2c(-c3ccc4c(c3)OCO4)ccnc2O1` (stereo not drawn), the result was inactive.

In the case of `CC1(C(=O)Nc2ccc3c(c2)OCO3)Cc2c(-c3ccc4c(c3)OCO4)ccnc2O1` (stereo not drawn), the result was inactive.

In the case of `CCOC(=O)c1cc2c(ccn2C)n1CC(=O)N1CCN(c2ccccc2)CC1`, the molecule was called inactive.

Take `FC(F)(F)c1cccc(Sc2nc(-c3ccccc3)nnc2C(F)(F)F)c1`: the call was inactive.

As for `Nc1nonc1-c1nc2ccccc2n1CC(=O)N/N=C\c1ccc(-c2ccc(Cl)cc2)o1`, the outcome was inactive.

As for `COc1ccc(C(=O)/C=C/c2ccc(OC(=O)c3cc(OC)c(OC)c(OC)c3)cc2)cc1`, the result was inactive.

In the case of `Cc1ccc2nc3c(cc(C(N)=S)c(=N)n3CCCOC(C)C)c(=O)n2c1`, the result was inactive.

In the case of `N=c1c(C(=O)NCc2ccco2)cc2c(=O)n3ccccc3nc2n1CCc1ccccc1`, the outcome was inactive.

Take `COc1ccc(CCn2c(=N)c(S(=O)(=O)c3ccc(C)cc3)cc3c(=O)n4ccccc4nc32)cc1`: the molecule was called inactive.

With `CCOc1cc(/C=C/C(=O)c2ccc(C)cc2)ccc1OCC(=O)N(C)C`, the call was inactive.

In the case of `O=C(Nc1cccc(-n2cnnn2)c1)c1cc(Cl)ccc1Cl`, the call was inactive.

On to `c1ccc(CN2CCC(Nc3nc(-c4cccnc4)nc4ccccc34)CC2)cc1`, for which the molecule was classed as inactive.

Turning to `COc1ccc(N2CC(C(=O)Nc3cc(C(F)(F)F)ccc3N3CCCC3)CC2=O)c(OC)c1` (stereo not drawn), the result was inactive.

As to `CCc1ccc(N2CC(C(=O)Nc3ccccc3N3CCCC3)CC2=O)cc1` (stereo not drawn), the molecule was called inactive.

Consider `Cn1nc(-c2ccc(N3CCOCC3)c(NS(=O)(=O)c3ccccc3)c2)c2ccccc2c1=O`, for which the result was inactive.

Take `COc1ccc2nc3n(c(=O)c2c1)-c1cc2ccccc2cc1C(=O)NC3Cc1ccccc1` (stereo not drawn): the molecule was called inactive.

As to `COc1cccc(/C=N/NC(=O)c2[nH]nc3c2CCc2ccccc2-3)c1`, the outcome was inactive.

In the case of `Cc1ccc(C(c2cc(Cl)c3cccnc3c2O)N2CCN(C)CC2)cc1` (stereo not drawn), the molecule was classed as inactive.

Consider `Cc1nc2c3cc(F)ccc3n(CCN3CCCCC3)c2s1`, for which the outcome was inactive.

Take `COc1ccc(F)cc1C1=CC(=O)C[C@H](c2ccc3c(c2)OCO3)C1`: the molecule was called inactive.

On to `CN1C/C(=C\c2ccc(N3CCOCC3)cc2)C(=O)/C(=C/c2ccc(N3CCOCC3)cc2)C1`, for which the call was inactive.

In the case of `COc1cc(-c2nc(-c3ccccc3)c(-c3cccs3)[nH]2)cc(OC)c1O`, the molecule was called inactive.

As to `Cc1noc(C)c1COc1ccccc1C(=O)N1CCN(c2cccc(C(F)(F)F)c2)CC1`, the result was inactive.

On to `CN(C)c1ccc(/C=C/c2cc[n+](C)c3ccccc23)cc1`, for which the molecule was called inactive.

On to `COc1ccc(C2C(C(=O)Nc3cc(OC)c(OC)c(OC)c3)c3ccccc3C(=O)N2C)cc1` (stereo not drawn), for which the result was inactive.

With `Cn1cc(/C=N/n2cnc3scc(-c4ccc(Cl)cc4)c3c2=O)c2ccccc21`, the call was inactive.

As for `Cc1[nH][nH]c(=O)c1C(c1ccc(-c2ccc(Cl)c(Cl)c2)o1)c1c(C)[nH][nH]c1=O`, the molecule was called inactive.

As for `Cc1ccccc1OCC(O)CN1CCN(CCN2C(=O)c3cccc4cccc(c34)C2=O)CC1` (stereo not drawn), the result was inactive.

As for `COc1cccc(OCC(O)CN2CCN(CCN3C(=O)c4cccc5cccc(c45)C3=O)CC2)c1` (stereo not drawn), the outcome was inactive.

Take `CC(C)CCN(C(=O)Cc1ccc(Cl)c(Cl)c1)c1c(N)n(Cc2ccccc2)c(=O)[nH]c1=O`: the result was inactive.

For `CCN(CC)c1ccc(/C=C/c2cccc[n+]2C)c(OC)c1`, the call was inactive.

Consider `O=C(Cn1cnc2c(NCc3ccccc3)ncnc21)NCc1ccccc1`, for which the molecule was called inactive.

`COc1ccc(Nc2nc(N3CCCC3)nc3ccccc23)c(OC)c1`: the call was inactive.

Regarding `CC(=O)c1ccc(Nc2c3c(nc4ccccc24)CCCC3)cc1`, the call was inactive.

Turning to `CCOc1ccccc1C1CC(=O)Nc2cc3c(cc21)OCO3` (stereo not drawn), the molecule was called inactive.

As to `Cc1ccc(C)c(N2CCN(c3cnn(-c4nc5ccccc5s4)c(=O)c3Cl)CC2)c1`, the result was inactive.

On to `CC(C)(C)c1ccc(C(=O)O/N=C(\N)Cc2cccs2)cc1`, for which the molecule was called inactive.

As for `O=C(CCl)Nc1cn(-c2ccccc2)nc1-c1ccc(F)cc1`, the result was inactive.

Consider `CC1=CC(C)[C@H](/C=N/n2c(=O)[nH]c3c([nH]c4ccc(Br)cc43)c2=O)C(C)C1` (stereo partly drawn), for which the outcome was inactive.

Consider `COc1ccc(-c2nn(C)c(=O)c3ccccc23)cc1NS(C)(=O)=O`, for which the call was inactive.

As for `CC=Cc1cc2c(c(=O)o1)C(=O)C(O)C(C)O2` (stereo not drawn), the molecule was called inactive.

As for `Cc1noc(C)c1COc1ccc(C(=O)NNC(=O)c2ccccc2F)cc1`, the molecule was classed as inactive.

Consider `Cc1ccc(OCCOC(=O)c2c(-c3ccccc3)noc2C)cc1`, for which the molecule was classed as inactive.

These data come from PubChem BioAssay AID624404 (Broad Institute, 2012).
